# Laboratory results taken from PubChem BioAssay (NCATS).
# Where “and” joins values, the source holds several entries; their conditions need not be identical. Equal values may be shown once. Results filed as inconclusive are left out. Where a call stands in place of a potency, no number is given. Where a structure was tested more than once in an assay, its records may differ in their call. Calls of active or inactive are those of the source. Calls come from the whole dose curve; as a rule, active = well fitted inhibition curve with a large enough effect; inconclusive = small, poorly fitted or top-dose-only effect; inactive = no such curve, though single readings can be large or run the other way.
# Molecular target: Cytochrome P450 2C19 (Homo sapiens) (UniProt P33261)
# Experiment: qHTS Assay for Inhibitors and Substrates of Cytochrome P450 2C19 (AID 899); note: nearly all actives have a fitted effect of over 60% in size
# Conditions: recombinant CYP2C19, luciferin-H EGE luminescence; series mostly up to 11.4 µM
# Experimental: NIH Molecular Libraries Screening Centers Network [MLSCN]
# NIH Chemical Genomics Center [NCGC]
# The P450 gene superfamily is involved in the metabolism and clearance of xenobiotics. This assay used human CYP2C19 to measure the hydroxylation of ethylene glycol ester of 6' deoxyluciferin (Luciferin-H EGE; […]) to luciferin. The luciferin is then measured by luminescence after the addition of a luciferase detection reagent. Luciferin-H EGE concentration in the assay was equal to its KM for CYP2C19. Inhibitors and some substrates limit the production of luciferin, and decrease measured luminescence.
# NCGC Assay Protocol Summary:
# Two uL of enzyme and substrate mix (final concentrations: 5nM CYP2C19, 10uM Luciferin-H EGE, 50mM KPO4) were dispensed into a white, solid bottom 1536-well microtiter plate. 23nL of compound was transferred by a pin tool. The plate was incubated at 37C for 10 min. Two uL of an NADPH regeneration solution (Promega supplied reagent) was dispensed and the reaction was allowed to continue for 60 min at 37C. Then the reaction was stopped by reconstituted luciferin detection buffer. After another 20 min of incubation the plate was read on the ViewLux (Perkin Elmer) at 60 sec exposure and 2x2 binning. This protocol was carried out with Promega-Glo reagents and further information can be found at http://www.promega.com/tbs/tb325/tb325.pdf. Data were normalized to the to AC100 inhibition (57uM ketoconazole).
# Keywords: P450, CYP2C19, Luciferase, MLSMR, MLSCN, NIH Roadmap, qHTS, NCGC
# Potency is the fitted concentration of half-maximal effect.
# Cytochrome P450 2C19 (Homo sapiens), sequence (P33261 whole entry, looked up): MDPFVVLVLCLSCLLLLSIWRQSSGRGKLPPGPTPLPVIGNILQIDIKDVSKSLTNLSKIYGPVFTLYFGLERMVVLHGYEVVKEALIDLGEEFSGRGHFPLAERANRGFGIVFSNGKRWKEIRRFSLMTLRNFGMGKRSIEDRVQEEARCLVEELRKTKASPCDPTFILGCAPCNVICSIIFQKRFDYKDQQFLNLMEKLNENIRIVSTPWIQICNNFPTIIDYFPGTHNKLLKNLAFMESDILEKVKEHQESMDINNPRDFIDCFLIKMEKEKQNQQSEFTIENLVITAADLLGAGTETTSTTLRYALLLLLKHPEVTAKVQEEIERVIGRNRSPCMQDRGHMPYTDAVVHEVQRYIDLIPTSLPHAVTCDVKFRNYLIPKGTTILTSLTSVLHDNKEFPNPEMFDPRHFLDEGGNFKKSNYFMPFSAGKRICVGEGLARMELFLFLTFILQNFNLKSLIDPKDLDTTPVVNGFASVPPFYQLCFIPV
row,SMILES,Potency
1,C=C(C)C(O)/C=C/c1cccc(OC)c1 (stereo not given),12.6 nM (active)
2,CC(=O)c1ccc(OC2C(O)COC2/C=C/c2ccc(Cl)cc2)cc1 (stereo not given),inactive
3,CC1(C)OC(C(O)(c2cc(C(F)(F)F)cc(C(F)(F)F)c2)c2cc(C(F)(F)F)cc(C(F)(F)F)c2)C(C(O)(c2cc(C(F)(F)F)cc(C(F)(F)F)c2)c2cc(C(F)(F)F)cc(C(F)(F)F)c2)O1 (stereo not given),inactive
4,CCOC(=O)CCN1C(=O)[C@H]2[C@@H]3[C@H](O)[C@H](O)CC(=O)[C@H]3CC[C@H]2C1=O,inactive
5,C=CCc1cccc(C2NC(C(=O)O)CCC2C)c1 (stereo not given),inactive
6,COC(=O)C/C=C\[C@@H](C)[C@@H](/C=N\OC[C@@H]1O[C@H](c2ccccc2)C=C[C@@H]1Oc1ccc(OC)cc1)OC,1580 nM (active)
7,OCC1OC(C#Cc2ccccc2)C=CC1OCc1ccccc1 (stereo not given),12.6 nM (active)
8,COC(=O)NC(c1cccc(C)c1)[C@]1(C(C)=O)CCOC1=O (stereo not given in full),39.8 nM (active)
9,CC1CCC(C(=O)O)NC1c1ccc(-c2ccco2)cc1 (stereo not given),inactive
10,O=C1C2Cc3c([nH]c4ccccc34)C(c3ccccc3)N2C(=O)C2Cc3c([nH]c4ccccc34)C(c3ccccc3)N12 (stereo not given),inactive
11,O=C1[C@@H]2[C@H]3[C@H](O)[C@H](O)C/C(=N/OC[C@@H](O)COCc4ccco4)[C@H]3CC[C@H]2C(=O)N1c1ccc(F)cc1F,inactive
12,COC(c1ccccc1)C(C)C(OC)C(C)C(OC)C(C)C(C)=O (stereo not given),inactive
13,C=CCOCC/C=C1/c2ccccc2C(OC)C1C (stereo not given),3980 nM (active)
14,C/C=C/OC(=O)NC(c1ccccc1)[C@@]1(C(=O)OCC)CCCC1=O (stereo not given in full),25.1 nM (active)
15,CCOC(=O)OCC1OC(c2cc(C)cc(C)c2)C=CC1OC(=O)OCC (stereo not given),inactive
16,C=CCC(O)CC1C2C(CC(O)CC=C)C3C1C3C2OC(C)(C)C (stereo not given),794 nM (active)
17,COC(=O)C[C@@H]1O[C@H]1[C@H](C)[C@@H](OC)C(C)C,3980 nM (active)
18,COC(=O)NC(c1ccccc1)[C@@]1(C(=O)OC)CCCC1=O (stereo not given in full),inactive
19,C/C(CCN1CCc2nc(-c3ccccc3)c(-c3ccccc3)cc2C1)=N\OC[C@@H](C)[C@H](OCc1ccccc1)C(C)C,1580 nM (active)
20,C=CCOC(=O)C(C(C)=O)C(NC(=O)OC)c1ccco1 (stereo not given),inactive

row,SMILES,Potency
1,CC/C=C\CC[C@H](OC(=O)c1ccc(Br)cc1)C1=CCCCC1=O,2000 nM (active)
2,COC(=O)NC(/C=C/c1ccccc1)[C@]1(C(C)=O)CCCC1=O (stereo not given in full),inactive
3,COc1ccc(/C=C/NC(=O)c2ccc(OC)cc2)cc1,inactive
4,CCCCCCC/C=C/C1=CC2(C)CC1(C)C(CCCCCCC)CC2=O (stereo not given),inactive
5,COc1ccc(O[C@H]2C=C[C@@H](c3ccccc3)O[C@H]2COC(=O)CC/C(C)=N\O[C@@H](C)CN2CCCCc3nc(C)c(C)cc32)cc1,5010 nM (active)
6,COc1cc(C2c3[nH]c4ccccc4c3CC3C(=O)N4C(Cc5c([nH]c6ccccc56)C4c4cc(OC)c(OC)c(OC)c4)C(=O)N32)cc(OC)c1OC (stereo not given),inactive
7,CC(=O)OCC1OC(C#Cc2ccccc2Cl)C=CC1OC(C)=O (stereo not given),3160 nM (active)
8,C/C=C/OC(=O)NC(c1cccc(C)c1)[C@@]1(C(=O)OCC)CCCC1=O (stereo not given in full),1000 nM (active)
9,C=CC[C@@H]1C=C[C@H](Oc2ccc(C)cc2)[C@H](COC(=O)NCc2cccc3ccccc23)O1,1260 nM (active)
10,CC(=O)OCC1OC(c2ccc(C(C)=O)cc2)C=CC1OC(C)=O (stereo not given),inactive
11,CCCCCCC1=Cc2cc(OC)c(OC)cc2C(C2(C(=O)OCC)CCCC2=O)O1 (stereo not given),inactive
12,C=C(C)C(O)/C=C/c1ccc(C)cc1 (stereo not given),5010 nM (active)
13,COC(=O)C1=C(C)N(Cc2ccccc2)[C@]23O[C@](C(=O)OC)(C(=O)N2C1c1ccccc1)C1CCCC(=O)C13 (stereo not given in full),inactive
14,OCC1OC(C#Cc2ccccc2)C=CC1O (stereo not given),inactive and 631 nM (active)
15,CC1(C)OC(C(O)(c2ccccc2)c2ccccc2)C(C(O)(c2ccccc2)c2ccccc2)O1 (stereo not given),inactive
16,CC(=O)OCC1OC(C#CC2=CCCCC2)C=CC1OC(C)=O (stereo not given),inactive
17,CC1CCC(C(=O)O)NC1c1cccc(N2CCOCC2)c1 (stereo not given),inactive
18,CC(=O)Nc1ccc(C2C(C)CCC3C(=O)N4C(CCC(C)[C@@H]4c4ccc(NC(C)=O)cc4)C(=O)N32)cc1 (stereo not given in full),inactive
19,COC(=O)[C@@]1(Cc2ccccc2)[C@H]2c3cc(C(=O)N4CCCC4)[nH]c3C[C@H]2CN1C(=O)c1ccccc1,501 nM (active)
20,CCOC(=O)OCC1OC(c2ccccc2)C=CC1Oc1ccc2oc(=O)cc(C)c2c1 (stereo not given),inactive
